From PubChem BioAssay (NCATS) come the findings set out here.

Several values for one entry are separate records, joined by “and”; a condition that tells them apart may be missing. Equal entries are not always repeated. Inconclusive results are not listed. Activity calls are given as the source filed them. The call rests on the fitted dose curve; in most records, active means well fitted cell-killing curve with a large enough effect; inconclusive means small, poorly fitted or top-dose-only effect; inactive means flat fitted curve, though single readings scatter.
Potency means the concentration at half of the fitted maximal effect.

One assay in a line: Cellular viability qHTS for adrenocortical cancer (ACC) cell line SW-13 (AID 1963989). Further: nearly all actives have a fitted effect of over 65% in size.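 On activity (max response): cells grown in serum-free medium with ITS supplement; on the % scale 0 is the no-effect control and ±100 the full control effect.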 To be noted: SW-13 ACC cells viability, CellTiter-Glo, 48 h; activity (max response): hits give low values. Put shortly:
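Viability was read as CellTiter-Glo luminescence after 48 h compound treatment (up to 46 uM final) of SW-13 cells grown serum-free; titration curves were fit with a four-parameter logistic model to give IC50 and efficacy.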
With `CC(=O)[O][Hg][c]1ccccc1`, the Potency was 1.3 µM (active).
`COc1ccc2c3c1O[C@H]1[C@H](O)CC[C@H]4[C@@H](C2)N(C)CC[C@@]341`: the activity (max response) is -5.89% (inactive).
As for `CN1C(=S)CN=C(c2ccccc2)c2cc(Cl)ccc21`, the activity (max response) is -3.17% (inactive).
As to `O=C(O)C1=CCCN(CCOC(c2ccc(C(F)(F)F)cc2)c2ccc(C(F)(F)F)cc2)C1`, the activity (max response) is -19.1% (inactive).
The same measure, in the same setting: as for `O=C1NCN(c2ccccc2)C12CCN(CC1COc3ccccc3O1)CC2` (stereo not drawn), the figure is -9.54% (inactive); as for `CCc1cc2c(s1)-n1c(C)nnc1CN=C2c1ccccc1Cl`, 12.2% (inactive); as for `CC(C)[N+](C)(CCC(C(N)=O)(c1ccccc1)c1ccccc1)C(C)C`, 1.8% (inactive).
Still for that read-out and setting: as for `CC(Cc1ccccc1)NCCCCl` (stereo not drawn), the figure is -2.78% (inactive); as for `CN1C[C@@H](NS(=O)(=O)N(C)C)C[C@@H]2c3cccc4c3c(cn4C)C[C@H]21`, -2.7% (inactive); as for `CNC(C)Cc1ccccc1OC` (stereo not drawn), -2.94% (inactive).
In the case of `N#CC(C#N)=Cc1ccc(O)c(O)c1`, the activity (max response) is 13.2% (inactive).
On the same count and under the same terms, as for `CCOC(=O)C1(c2ccccc2)CCN(CCc2ccc(N)cc2)CC1`, the figure is -18.4% (inactive).
Same read-out and setting: as for `O=C1OC(CCN2CCCCC2)OC1(c1ccccc1)c1ccccc1` (stereo not drawn), the figure is 2.23% (inactive); as for `C[C@]12Cc3cn[nH]c3C[C@@H]1CC[C@@H]1[C@@H]2CC[C@@]2(C)[C@H]1CC[C@]2(C)O`, -0.402% (inactive) and -24.7% (inactive); as for `c1ccc(CN2CCNCC2)cc1`, -9.53% (inactive).
The same measure, in the same setting: as for `COc1c2c(cc3c1OCO3)CCN(C)C2`, the figure is -10% (inactive).
Turning to `CCN(CCO)CCn1c(Cc2ccccc2)nc2c1c(=O)n(C)c(=O)n2C`, the activity (max response) was 7.74% (inactive).
Still for that read-out and setting: as for `CN(C)CCc1c[nH]c2ccc(O)cc12`, the figure is 2.14% (inactive).
On the same count and under the same terms, as for `CN1C(=O)CN=C(c2ccccc2)c2cc(Cl)ccc21`, the figure is 0.469% (inactive); as for `CC(Cc1ccccc1)NCCn1cnc2c1c(=O)n(C)c(=O)n2C` (stereo not drawn), -22.4% (inactive); as for `c1cc2ccc3cccc4ccc(c1)c2c34`, -9.29% (inactive).
On the same count and under the same terms, as for `COc1cccc([C@@]2(O)CCCC[C@@H]2CN(C)C)c1`, the figure is 2.96% (inactive); as for `O=C(CBr)N1CC([N+](=O)[O-])([N+](=O)[O-])C1`, 7.48% (inactive).
Consider `C[N+]1(C)[C@@H]2CC[C@H]1CC(OC(=O)C(CO)c1ccccc1)C2` (stereo partly drawn), for which the activity (max response) is -4.66% (inactive).
On the same count and under the same terms, as for `CC[C@@H](CO)NC(=O)[C@@H]1C=C2c3cccc4[nH]cc(c34)C[C@H]2N(C)C1`, the figure is -27.7% (inactive).
On the same count and under the same terms, as for `Cn1c(/C=C/CO)c(CO)c2c1C(=O)C=C(N1CC1)C2=O`, the figure is -6.24% (inactive).
As to `Cn1c(CCCCCCC(=O)NO)nc2cc(N(CCCl)CCCl)ccc21`, the Potency was 15.8 µM (active).
As for `O=C(Nc1ccc(Br)cc1)c1cc(Br)cc(Br)c1O`, the activity (max response) is -19.7% (inactive).
Still for that read-out and setting: as for `CN(C)CCc1c[nH]c2cccc(O)c12`, the figure is 3.4% (inactive); as for `C[C@H](CN1CCOCC1)C(C(=O)N1CCCC1)(c1ccccc1)c1ccccc1`, -12.8% (inactive).
On the same count and under the same terms, as for `COc1ccc2[nH]cc(CCN(C(C)C)C(C)C)c2c1`, the figure is -8.69% (inactive); as for `C[C@]12CCC(=O)C(O)=C1CC[C@@H]1[C@@H]2CC[C@]2(C)C(=O)CC[C@@H]12`, 4.45% (inactive) and 4.46% (inactive); as for `CC(=O)c1c(O)c(C)c(O)c(Cc2c(O)c3c(c(C(=O)/C=C/c4ccccc4)c2O)OC(C)(C)C=C3)c1O`, -2.92% (inactive).
On to `CN(C)CCc1c[nH]c2ccccc12`, for which the activity (max response) is -12.4% (inactive).
Consider `OC(c1ccccc1)(c1ccccc1)C1CCNCC1`, for which the activity (max response) was 1.1% (inactive).
The same measure, in the same setting: as for `CC(C(O)c1ccccc1)N(C)C/C=C/c1ccccc1` (stereo not drawn), the figure is -14.5% (inactive); as for `Cc1ncc2n1-c1ccc(Cl)cc1C(c1ccccc1F)=NC2`, -18.8% (inactive); as for `COc1cc(C)[nH]c(=O)c1CNC(=O)c1c(C)n([C@H](C)C2CCOCC2)c2ccccc12`, 8.24% (inactive).
On the same count and under the same terms, as for `CC(=O)[C@H]1CC[C@H]2[C@@H]3CC[C@H]4C[C@H](O)CC[C@]4(C)[C@H]3C(=O)C[C@]12C`, the figure is 0.908% (inactive).

The next assay in a line: Cellular viability qHTS for adrenocortical cancer (ACC) cell line NCI-H295R (AID 1963990). Further: nearly all actives have a fitted effect of over 60% in size.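 On activity change, negative = viability loss: 0% = DMSO only wells and -100% = full killing with cytotoxic reference compound.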 The following applies: CellTiter-Glo ATP luminescence, 48 h; series mostly up to 46.1 µM; activity change, negative = viability loss: at the top concentration. A digest of the protocol:
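CellTiter-Glo ATP luminescence, read 48 h after compound addition, measured viability of NCI-H295R adrenocortical cells grown serum-free with ITS. Final concentrations spanned up to 46 uM. Data normalized to DMSO and doxorubicin, fitted for IC50 and maximal response.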
Take `CC(=O)[O][Hg][c]1ccccc1`: the Potency was 1.46 µM (active).
Consider `COc1ccc2c3c1O[C@H]1[C@H](O)CC[C@H]4[C@@H](C2)N(C)CC[C@@]341`, for which the “activity change, negative = viability loss” value was -16.4% [at 92.7 µM] (inactive).
On to `CN1C(=S)CN=C(c2ccccc2)c2cc(Cl)ccc21`, for which the “activity change, negative = viability loss” value is -25% (inactive).
The same measure, in the same setting: as for `O=C(O)C1=CCCN(CCOC(c2ccc(C(F)(F)F)cc2)c2ccc(C(F)(F)F)cc2)C1`, the figure is -2.17% (inactive).
The same measure, in the same setting: as for `O=C1NCN(c2ccccc2)C12CCN(CC1COc3ccccc3O1)CC2` (stereo not drawn), the figure is -14.9% (inactive); as for `CCc1cc2c(s1)-n1c(C)nnc1CN=C2c1ccccc1Cl`, -1.4% (inactive).
On the same count and under the same terms, as for `CC(C)[N+](C)(CCC(C(N)=O)(c1ccccc1)c1ccccc1)C(C)C`, the figure is -3.69% (inactive).
`CC(Cc1ccccc1)NCCCCl` (stereo not drawn): the “activity change, negative = viability loss” value was 18.2% (inactive).
The same measure, in the same setting: as for `CN1C[C@@H](NS(=O)(=O)N(C)C)C[C@@H]2c3cccc4c3c(cn4C)C[C@H]21`, the figure is -0.0625% (inactive).
Still for that read-out and setting: as for `CNC(C)Cc1ccccc1OC` (stereo not drawn), the figure is 0.47% (inactive); as for `N#CC(C#N)=Cc1ccc(O)c(O)c1`, -16.7% (inactive); as for `CCOC(=O)C1(c2ccccc2)CCN(CCc2ccc(N)cc2)CC1`, 0.524% (inactive).
For the molecule `O=C1OC(CCN2CCCCC2)OC1(c1ccccc1)c1ccccc1` (stereo not drawn), the Potency was 25.9 µM (active).
On to `C[C@]12Cc3cn[nH]c3C[C@@H]1CC[C@@H]1[C@@H]2CC[C@@]2(C)[C@H]1CC[C@]2(C)O`, for which the “activity change, negative = viability loss” value is -8.1% (inactive).
The same measure, in the same setting: as for `c1ccc(CN2CCNCC2)cc1`, the figure is -13% [at 178 µM] (inactive); as for `COc1c2c(cc3c1OCO3)CCN(C)C2`, -12.3% (inactive).
On the same count and under the same terms, as for `CCN(CCO)CCn1c(Cc2ccccc2)nc2c1c(=O)n(C)c(=O)n2C`, the figure is -0.2% (inactive); as for `CN(C)CCc1c[nH]c2ccc(O)cc12`, -31.3% [at 92.7 µM] (inactive); as for `CN1C(=O)CN=C(c2ccccc2)c2cc(Cl)ccc21`, -2.45% (inactive).
Still for that read-out and setting: as for `CC(Cc1ccccc1)NCCn1cnc2c1c(=O)n(C)c(=O)n2C` (stereo not drawn), the figure is -11.7% [at 92.7 µM] (inactive); as for `c1cc2ccc3cccc4ccc(c1)c2c34`, -19.9% [at 92.7 µM] (inactive); as for `COc1cccc([C@@]2(O)CCCC[C@@H]2CN(C)C)c1`, -20.6% (inactive).
On to `O=C(CBr)N1CC([N+](=O)[O-])([N+](=O)[O-])C1`, for which the “activity change, negative = viability loss” value is -12.2% [at 92.7 µM] (inactive).
Still for that read-out and setting: as for `C[N+]1(C)[C@@H]2CC[C@H]1CC(OC(=O)C(CO)c1ccccc1)C2` (stereo partly drawn), the figure is -6.09% (inactive).
On the same count and under the same terms, as for `CC[C@@H](CO)NC(=O)[C@@H]1C=C2c3cccc4[nH]cc(c34)C[C@H]2N(C)C1`, the figure is -22.2% (inactive); as for `Cn1c(/C=C/CO)c(CO)c2c1C(=O)C=C(N1CC1)C2=O`, 7.33% (inactive).
In the case of `Cn1c(CCCCCCC(=O)NO)nc2cc(N(CCCl)CCCl)ccc21`, the Potency is 8.91 µM (active).
On the same count and under the same terms, as for `O=C(Nc1ccc(Br)cc1)c1cc(Br)cc(Br)c1O`, the figure is 10.3 µM (active).
`CN(C)CCc1c[nH]c2cccc(O)c12`: the “activity change, negative = viability loss” value is -18.9% [at 92.7 µM] (inactive).
On the same count and under the same terms, as for `C[C@H](CN1CCOCC1)C(C(=O)N1CCCC1)(c1ccccc1)c1ccccc1`, the figure is -14.5% [at 92.7 µM] (inactive); as for `COc1ccc2[nH]cc(CCN(C(C)C)C(C)C)c2c1`, -21.2% [at 92.7 µM] (inactive).
Take `C[C@]12CCC(=O)C(O)=C1CC[C@@H]1[C@@H]2CC[C@]2(C)C(=O)CC[C@@H]12`: the Potency result was “inactive”.
`CC(=O)c1c(O)c(C)c(O)c(Cc2c(O)c3c(c(C(=O)/C=C/c4ccccc4)c2O)OC(C)(C)C=C3)c1O`: the “activity change, negative = viability loss” value was -1.07% (inactive).
As to `CN(C)CCc1c[nH]c2ccccc12`, the “activity change, negative = viability loss” value is -21.7% [at 178 µM] (inactive).
Regarding `OC(c1ccccc1)(c1ccccc1)C1CCNCC1`, the “activity change, negative = viability loss” value was -0.339% (inactive).
Take `CC(C(O)c1ccccc1)N(C)C/C=C/c1ccccc1` (stereo not drawn): the “activity change, negative = viability loss” value is -27.3% (inactive).
On the same count and under the same terms, as for `Cc1ncc2n1-c1ccc(Cl)cc1C(c1ccccc1F)=NC2`, the figure is -19.4% (inactive).
Take `COc1cc(C)[nH]c(=O)c1CNC(=O)c1c(C)n([C@H](C)C2CCOCC2)c2ccccc12`: the “activity change, negative = viability loss” value was -1.15% (inactive).
The same measure, in the same setting: as for `CC(=O)[C@H]1CC[C@H]2[C@@H]3CC[C@H]4C[C@H](O)CC[C@]4(C)[C@H]3C(=O)C[C@]12C`, the figure is 7.11% (inactive).
